Source: the supplement of paper PMC3334620
Over roughly 33,000 sequences, “E-score (-0.5 to 0.5)” has its median near -0.012; the highest 2% begin near 0.29. The sample holds the highest values, similar sequences and a random draw of the others, so the mix is not that of the screen.

These sequences were tested against T1, Ybr033w (UniProt P38073) (assay: PBM E-score (8-mer binding enrichment) (E-score (-0.5 to 0.5)); higher = stronger / more preferred TF binding). Details: protein concentration: 200 nM; construct: GST-full length.
T1 sequence: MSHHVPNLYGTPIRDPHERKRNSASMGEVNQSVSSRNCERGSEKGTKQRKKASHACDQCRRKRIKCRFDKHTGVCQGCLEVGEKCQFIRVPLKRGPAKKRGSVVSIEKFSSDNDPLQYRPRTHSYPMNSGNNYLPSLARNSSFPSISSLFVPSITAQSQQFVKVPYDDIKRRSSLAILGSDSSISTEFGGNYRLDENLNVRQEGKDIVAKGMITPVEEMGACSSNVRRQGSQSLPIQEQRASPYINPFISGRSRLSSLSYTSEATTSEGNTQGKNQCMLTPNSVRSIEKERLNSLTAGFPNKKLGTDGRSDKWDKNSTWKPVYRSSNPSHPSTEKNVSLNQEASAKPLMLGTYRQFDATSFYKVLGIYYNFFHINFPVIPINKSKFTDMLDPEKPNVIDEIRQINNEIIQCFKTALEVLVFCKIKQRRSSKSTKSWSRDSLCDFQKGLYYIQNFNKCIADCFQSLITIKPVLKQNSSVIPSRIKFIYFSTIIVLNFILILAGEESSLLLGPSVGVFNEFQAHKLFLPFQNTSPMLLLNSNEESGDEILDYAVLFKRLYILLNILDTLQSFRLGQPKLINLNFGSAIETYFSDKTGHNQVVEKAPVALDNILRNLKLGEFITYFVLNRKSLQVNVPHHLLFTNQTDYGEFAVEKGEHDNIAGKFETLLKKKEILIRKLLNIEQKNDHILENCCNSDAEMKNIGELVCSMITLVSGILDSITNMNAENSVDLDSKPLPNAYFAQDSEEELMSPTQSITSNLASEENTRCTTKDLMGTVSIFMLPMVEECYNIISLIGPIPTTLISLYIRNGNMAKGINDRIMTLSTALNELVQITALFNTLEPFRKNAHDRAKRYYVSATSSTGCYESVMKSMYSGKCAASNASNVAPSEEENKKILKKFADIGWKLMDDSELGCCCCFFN
Description: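 Universal 'all 10-mer' protein binding microarrays (Agilent AMADID 015681) probed with GST-tagged S. cerevisiae TFs (full-length or DBD) made by in vitro transcription/translation (PURExpress), about 100-200 nM. Bound TF was detected with fluorescent anti-GST. Each ungapped 8-mer (which stands for itself and its reverse complement) is scored by the PBM enrichment score (E-score), a modified Wilcoxon-Mann-Whitney statistic from -0.5 to +0.5, computed with the Universal PBM Analysis Suite. Scale: above 0.35 generally sequence-specific binding.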

Sequence | PBM E-score
ATTTTGTC | 0.187
ACTGACGA | -0.0835
ATTATATA | 0.297
TGACTAAA | 0.0305
ATCGAGCG | -0.089
GAGCCCAC | -0.27
CTAATTTA | 0.257
CAATGATA | 0.126
TAATAACA | 0.226
GAGTGAAA | 0.129
AATTACTC | 0.328
AAAGATAA | 0.299
ATGAACAT | 0.217
AAGGCCTC | -0.21
AATGCATT | 0.31
CAAATATA | 0.281
GCAAATAA | 0.322
CAAAGACA | 0.0541
TTAAATAA | 0.264
ACGCCCTG | -0.16
ATGTTCCG | 0.458
CATTGAAC | 0.124

Sequence | PBM E-score
AAAATTCA | 0.359
GAAATACA | 0.14
ACATCGGG | -0.0939
AATGTAAT | 0.272
CTATTTGA | 0.227
CCGGAACG | -0.0381
GTTTTCAA | 0.146
GGGAACAC | 0.0998
CATATTCA | 0.0595
TCGGAAGA | 0.193
AGCTCACG | -0.088
AACAAACC | 0.105
GGCCTAAC | -0.013
ACTTGGAG | -0.0202
ATGGGAAA | 0.0136
CATTAATA | 0.321
GAATAGTA | 0.183
AAAGATCG | -0.0193
ATACAAAA | 0.311
CACATCAA | 0.127
TATAATAA | 0.318
CTATATCC | 0.159

Sequence | PBM E-score
CGTTCTAC | 0.00885
CGATATTA | 0.336
AGCAATAG | 0.0737
CCCAAGAG | -0.146
CCTCTGCG | -0.252
CACCTTAC | -0.00385
AATATCGA | 0.164
TAAACTAA | 0.271
ATTAACGG | 0.159
AGGAATCG | 0.116
AATGCATA | 0.126
GTTAATGA | 0.12
AATTCCGC | 0.172
ACTTACCA | 0.0956
ACGAACAT | 0.151
AGTTTATA | 0.215
GACCATTA | 0.2
CCCAAGCA | -0.0848
ATATTGAA | 0.189
ATGTTCAG | -0.137
CGCCAGAA | 0.043
GGCAGCCA | -0.0547

Sequence | PBM E-score
AGATATAG | 0.171
GGAATAAC | 0.453
CTATTTTC | 0.284
CAGTGAAA | 0.126
AGGGTGAT | -0.055
AAATAATA | 0.344
CTAGCATA | 0.137
TAATAATA | 0.33
GAAAATAC | 0.252
CAAAAAAA | 0.293
ATTCGGAA | 0.269
AGTAATAA | 0.18
TACTTATA | 0.12
CACTTGGG | -0.0516
AAAATGAT | 0.369
GCGGGACA | -0.243
GAGTATCA | 0.0233
CTTCGTAC | -0.103
ATAAATTG | 0.365
AGGAGACT | -0.0682
